PubChem BioAssay
Activity calls are given as the source filed them.

Legend:
[1] = tested on: Human papillomavirus type 1a protein E7 (residues 44-93); assay: HPV1a E7 fragment binders on microarrays, primary screen, biochemical, small-molecule microarray, residues 44-93, 635 nm fluorescence (AID 1108); conditions: small-molecule microarray binding, fluorescence 635 nm; higher = more signal;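 also: E7 fragment applied at 1 µg/mL in TBST for 1 h at 4 C; score combines spot fluorescence with its signal to noise ratio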
[2] = modulators of HCV replicon luciferase signal, primary screen, HCV replication inhibitor project, Huh7 cells, luciferase reporter (AID 1109); conditions: 48 h, higher = more signal;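 also: huh7 hepatoma cells harbouring a luciferase neomycin HCV replicon reporter; luciferase luminescence as measure of HCV replicon replication; test concentration not given here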
[3] = molecular target: Left-right determination factor 2 (Homo sapiens) (UniProt O00292); assay: LEFTY2 binders on small-molecule microarrays, primary screen, biochemical, small-molecule microarray, 635 nm fluorescence scan (AID 1110); conditions: LEFTY2 binding, higher = more signal
[4] = molecular target: Calmodulin-1 (Homo sapiens) (UniProt P0DP23); assay: CALM1 binders on microarrays, EGTA buffer, profiling panel, biochemical, small-molecule microarray, Cy5-labelled CALM1 (AID 1111); conditions: Cy5-CALM1 binding fluorescence, higher = more signal;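 also: labelled calmodulin applied in Tris saline Tween buffer holding calcium plus EGTA and DTT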
[5] = molecular target: Calmodulin-1 (Homo sapiens) (UniProt P0DP23); assay: calcium-bound CALM1 binders on microarrays, profiling panel, artefact control for SMM control-protein annotation, biochemical, small-molecule microarray, Cy5-labelled CALM1, plus calcium (AID 1112); conditions: Cy5-CALM1 binding fluorescence, higher = more signal;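 also: score merges spot fluorescence with signal to noise from triplicate slides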
[6] = small-molecule microarray binders of probe aWnt5a, primary screen, biochemical, biotinylated probe, 635/667 nm fluorescence (AID 1113); conditions: higher = more signal;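 also: score merges 667 nm fluorescence intensity with signal-to-noise per printed feature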
[7] = small-molecule microarray binders of probe aShh, primary screen, biochemical, biotinylated probe, 635/667 nm fluorescence (AID 1114); conditions: higher = more signal;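 also: probe is biotin-labelled aShh protein from a stem cell growth factor screen; measures binding of labelled protein to compounds printed on the slide; score merges feature fluorescence at 667 nm with signal-to-noise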
[8] = small-molecule microarray binders of probe aNog, primary screen, biochemical, biotinylated probe, 635/667 nm fluorescence (AID 1115); conditions: higher = more signal;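 also: probe is biotinylated aNog protein used at 0.15 µg/mL for 1 h at 4 C; z-score combines 667 nm fluorescence of each spot with its signal to noise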
[9] = molecular target: Torsin-1A-interacting protein 1 (Homo sapiens) (UniProt Q5JTV8); assay: LAP1 binders from COS7 cell lysate, primary screen, small-molecule microarray, 635/667 nm fluorescence (AID 1116); conditions: COS7-hLAP1 lysate binding, 635 nm fluorescence, higher = more signal
[10] = molecular target: Alpha-bungarotoxin (Bungarus multicinctus) (UniProt P60615); assay: alpha-bungarotoxin binders on microarray, profiling panel, artefact control for SMM control protein annotation, biochemical, small-molecule microarray, Alexa647 label, 635/667 nm fluorescence (AID 1117); conditions: alpha-BTX-A647 binding fluorescence, higher = more signal
Albumin (Bos taurus) = Albumin (Bos taurus) (UniProt P02769); assay: bovine serum albumin binders on microarray, profiling panel, artefact control for SMM control protein annotation, biochemical, small-molecule microarray, Alexa647 label, 635/667 nm fluorescence (AID 1118); conditions: BSA-A647 binding, fluorescence 635 nm, higher = more signal;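 also: score merges 667 nm emission intensity and signal-to-noise per printed compound spot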
[11] = small-molecule microarray binders of probe aXIP, primary screen, biochemical, NeuroSMM set, 635/667 nm fluorescence (AID 1119); conditions: higher = more signal, called active from +8 up or from −8 down;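 also: probe is the protein aXip251-270 applied at 1 µg/mL to compound-printed slides; binding of probe to printed compounds measured as 667 nm fluorescence plus signal to noise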
[12] = small-molecule binders of probe aNOTCH3, primary screen, biochemical, small-molecule microarray, 635/667 nm fluorescence (AID 1120); conditions: higher = more signal;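 also: probe is a biotin-tagged antibody raised against NOTCH3 rather than NOTCH3 protein; score merges spot fluorescence near 667 nm with spot signal to noise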
[13] = small-molecule binders of probe aNOTCH2, primary screen, biochemical, small-molecule microarray, 635/667 nm fluorescence (AID 1121); conditions: higher = more signal;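 also: score merges feature fluorescence read at 667 nm with its signal to noise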
[14] = molecular target: Carbonic anhydrase 2 (Homo sapiens) (UniProt P00918); assay: CAII small-molecule binders, profiling panel, biochemical, small-molecule microarray, Alexa647-labelled CAII (AID 1122); conditions: CAII-A647 binding fluorescence, higher = more signal
[15] = COS7 lysate on small-molecule microarray, probe aHis, 635 nm (AID 1123); conditions: COS7 cell lysate, fluorescence, higher = more signal;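 also: z-score combines 667nm fluorescence intensity with signal-to-noise per printed compound spot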
[16] = compound binding in COS7 lysate, probe aLAP1, primary screen, cell lysate, small-molecule microarray (AID 1124); conditions: probe aLAP1, fluorescence, higher = more signal;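 also: lysate comes from COS7 cells expressing LAP1 and is applied at 0.3 µg/mL; score merges spot fluorescence near 667 nm with signal-to-noise over triplicate slides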
Sam68 (KHDRBS1) = assay: Sam68 small-molecule binders, primary screen, biochemical, small-molecule microarray, 635 nm fluorescence (AID 1125); conditions: small-molecule microarray binding, higher = more signal;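 also: score merges 667 nm channel intensity with signal to noise over triplicate slides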
[17] = tested on: Chordin-like protein 2 (CHRDL2); assay: CHRDL2 small-molecule binders, primary screen, biochemical, small-molecule microarray, 635 nm fluorescence (AID 1126); conditions: small-molecule microarray binding, fluorescence 635 nm; higher = more signal;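 also: printed compound slides probed with Chrdl2 protein at 4 µg/mL for 1 h at 4 C; score merges 667 nm emission intensity with signal to noise over three replicate slides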
[18] = molecular target: Concanavalin-A (Canavalia ensiformis) (UniProt P02866); assay: ConA small-molecule binders, primary screen, artefact control for SMM control protein annotation, biochemical, small-molecule microarray, Alexa647 label, 635 nm (AID 1127); conditions: ConA-A647 binding fluorescence, higher = more signal;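 also: z combines 667 nm emission intensity with signal-to-noise across three replicate slides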
Concanavalin-A (Canavalia ensiformis), sequence (P02866 whole entry, looked up): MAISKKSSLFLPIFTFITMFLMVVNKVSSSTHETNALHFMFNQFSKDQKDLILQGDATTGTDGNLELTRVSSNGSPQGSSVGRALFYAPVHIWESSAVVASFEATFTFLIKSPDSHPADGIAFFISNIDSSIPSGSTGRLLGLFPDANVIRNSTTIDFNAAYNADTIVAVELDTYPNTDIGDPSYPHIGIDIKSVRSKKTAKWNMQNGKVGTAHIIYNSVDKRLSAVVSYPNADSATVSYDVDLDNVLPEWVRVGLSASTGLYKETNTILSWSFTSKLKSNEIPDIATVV

Albumin (Bos taurus), sequence (P02769 whole entry, looked up): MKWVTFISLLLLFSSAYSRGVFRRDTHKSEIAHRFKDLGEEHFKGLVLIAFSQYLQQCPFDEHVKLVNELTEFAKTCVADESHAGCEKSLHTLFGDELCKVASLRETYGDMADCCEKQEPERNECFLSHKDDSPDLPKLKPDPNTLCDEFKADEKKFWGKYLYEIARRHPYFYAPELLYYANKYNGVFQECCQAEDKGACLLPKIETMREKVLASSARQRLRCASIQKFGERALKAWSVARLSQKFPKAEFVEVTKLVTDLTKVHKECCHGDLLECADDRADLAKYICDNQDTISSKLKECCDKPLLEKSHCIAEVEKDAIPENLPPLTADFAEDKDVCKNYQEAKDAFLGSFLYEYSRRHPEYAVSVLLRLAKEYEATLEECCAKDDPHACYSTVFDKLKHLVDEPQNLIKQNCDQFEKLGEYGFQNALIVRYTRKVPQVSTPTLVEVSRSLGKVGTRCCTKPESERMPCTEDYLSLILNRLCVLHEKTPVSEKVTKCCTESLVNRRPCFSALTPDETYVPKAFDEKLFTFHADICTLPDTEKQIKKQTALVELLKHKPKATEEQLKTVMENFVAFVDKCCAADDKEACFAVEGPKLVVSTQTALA
Torsin-1A-interacting protein 1 (Homo sapiens), sequence (Q5JTV8 whole entry, looked up): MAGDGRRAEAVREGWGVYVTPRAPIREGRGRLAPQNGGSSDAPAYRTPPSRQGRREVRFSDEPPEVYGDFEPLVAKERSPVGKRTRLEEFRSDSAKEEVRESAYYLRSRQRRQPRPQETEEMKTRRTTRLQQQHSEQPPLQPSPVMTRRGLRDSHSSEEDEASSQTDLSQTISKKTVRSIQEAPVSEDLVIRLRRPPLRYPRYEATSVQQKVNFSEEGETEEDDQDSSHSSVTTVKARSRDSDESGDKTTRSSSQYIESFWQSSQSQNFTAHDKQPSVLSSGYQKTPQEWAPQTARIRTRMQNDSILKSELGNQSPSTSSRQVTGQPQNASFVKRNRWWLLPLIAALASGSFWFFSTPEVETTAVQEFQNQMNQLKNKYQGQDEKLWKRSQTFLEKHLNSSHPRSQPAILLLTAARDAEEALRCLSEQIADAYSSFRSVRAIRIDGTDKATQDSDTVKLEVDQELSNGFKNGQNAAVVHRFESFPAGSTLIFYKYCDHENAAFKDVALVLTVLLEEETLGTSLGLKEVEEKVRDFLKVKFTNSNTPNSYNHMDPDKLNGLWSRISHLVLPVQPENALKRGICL
Left-right determination factor 2 (Homo sapiens), sequence (O00292 whole entry, looked up): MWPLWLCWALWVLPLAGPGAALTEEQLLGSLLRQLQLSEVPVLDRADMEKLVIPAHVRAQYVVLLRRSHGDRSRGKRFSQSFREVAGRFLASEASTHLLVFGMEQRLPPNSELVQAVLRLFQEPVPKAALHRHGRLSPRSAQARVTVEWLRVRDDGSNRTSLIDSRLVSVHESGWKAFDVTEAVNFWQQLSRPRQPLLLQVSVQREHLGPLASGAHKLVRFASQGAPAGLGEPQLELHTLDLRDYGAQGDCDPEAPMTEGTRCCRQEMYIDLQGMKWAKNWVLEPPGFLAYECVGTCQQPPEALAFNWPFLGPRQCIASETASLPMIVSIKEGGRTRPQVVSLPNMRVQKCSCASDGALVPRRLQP
Alpha-bungarotoxin (Bungarus multicinctus), sequence (P60615 whole entry, looked up): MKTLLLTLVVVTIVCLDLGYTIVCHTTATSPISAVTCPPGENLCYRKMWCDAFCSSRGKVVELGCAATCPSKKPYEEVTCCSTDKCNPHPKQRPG

Structure (SMILES) | composite z-score [1] | z-score [2] | composite z-score [3] | composite z-score [4] | composite z-score [5] | composite z-score [6] | composite z-score [7] | composite z-score [8] | composite z-score [9] | composite z-score [10] | composite z-score (Albumin (Bos taurus)) | composite Z-score [11] | composite z-score [12] | composite z-score [13] | composite z-score [14] | composite z-score [15] | composite z-score [16] | composite z-score (Sam68 (KHDRBS1)) | composite z-score [17] | composite z-score [18]
COc1ccc([Si](C)(C)[C@@H]2[C@@H](CC(=O)N3Cc4ccccc4C[C@H]3CO)O[C@]3(C(=O)N(Cc4cccc(N5CCOC5=O)c4)c4ccccc43)[C@H]2C)cc1 | 1.02 | -3.46 | 0.736 | -0.695 | -0.611 | -0.0684 | -0.0243 | -0.397 | 0.0192 | 0.258 | -0.699 | 0.844 (inactive) | 0.0016 | -0.117 | 0.038 | 0.479 | 0.333 | 1.1 | 1.32 | 0.844
COC(=O)[C@@]1(Cc2ccc(OC)cc2)[C@H]2c3cc(C(=O)N4CCCC4)n(Cc4ccc(C(F)(F)F)nc4)c3C[C@H]2CN1C(=O)c1ccccc1 | 0.381 | -2.25 | -0.412 | 0.0624 | -0.954 | 0.037 | -0.153 | 0.374 | 0.476 | -0.075 | 0.948 | -0.325 (inactive) | 0.361 | 0.0224 | 0.737 | 0.297 | 0.511 | 0.524 | -0.249 | -0.308
COc1ccc([Si](C)(C)[C@@H]2[C@@H](CC(=O)N3CCC[C@H]3CO)O[C@]3(C(=O)N(Cc4ccc(N5CCOC5=O)cc4)c4ccccc43)[C@H]2C)cc1 | 1.06 | -1.58 | 0.327 | 1.08 | 0.461 | -0.175 | 0.0121 | -0.402 | 1.1 | 0.931 | 0.746 | 0.408 (inactive) | -0.0362 | -0.136 | 0.408 | 1.02 | 0.373 | 1.31 | 0.509 | 0.884
COCC(=C=CC[C@H](O)c1ccccc1OCCO)C[C@H](O)COCc1ccccc1 | 1.2 | -1.51 | 0.0832 | 0.324 | -0.678 | -0.0685 | 0.275 | 0.589 | 1.36 | -0.346 | 0.816 | 0.0117 (inactive) | 0.304 | -0.148 | 0.505 | 2.08 | 1.81 | 1.14 | 0.0973 | 0.245
CN(C)C(=O)[C@@]1(Cc2ccccc2CN=[N+]=[N-])COC(c2ccc(OCCCO)cc2)=N1 | 1.37 | -2 | -1.09 | 0.809 | 0.812 | -0.0478 | 0.0483 | -0.226 | -0.383 | 1.3 | 0.819 | -0.0705 (inactive) | -0.0048 | -0.156 | 0.572 | 1.78 | -0.0884 | 0.0673 | -0.781 | 1.04
CCCCC(=C=CC[C@H](O)c1ccc(CO)o1)CCO | 0.906 | -0.401 | 0.346 | 0.155 | -0.363 | -0.124 | 0.137 | 0.2 | 0.906 | 0.221 | 0.86 | -0.334 (inactive) | -0.0544 | -0.0404 | 0.54 | 0.143 | -0.311 | 0.864 | 0.386 | 0.689
C=CC[C@@]12N=C(c3ccc(OCCCO)cc3)O[C@@H]1c1ccccc1N(CCC)C2=O | 1.35 | -2.18 | 0.271 | 0.106 | -0.242 | -0.0485 | 0.337 | 0.164 | 1.2 | 1.77 | 0.727 | 0.414 (inactive) | 0.0968 | -0.0617 | 0.326 | 2.73 | -0.227 | 1.29 | 1.24 | 1.06
COC(=O)[C@@]1(Cc2ccc(F)cc2)[C@H]2c3cc(C(=O)N(C)C)n(C)c3C[C@H]2CN1C(=O)c1ccccc1 | 0.0469 | -0.275 | -0.21 | 1.1 | 0.815 | 0.0095 | 0.705 | 1.01 | 0.509 | 0.0278 | 0.637 | 0.343 (inactive) | 0.224 | 0.352 | 0.777 | 1.37 | 0.33 | -0.333 | -0.401 | 0.768
CCCCCC1=C2CNC(CC(C)C)(C(=O)OC)C=C2C(C)C1=O (stereo not given) | 1.2 | -0.897 | -0.869 | 1.64 | 1.22 | -0.0165 | 1.16 | 0.154 | 0.932 | 0.195 | 0.624 | -0.378 (inactive) | 0.376 | 0.0453 | 0.495 | 1.9 | 0.602 | 1.18 | -0.861 | 0.232
O=C1C[C@@](C(=O)O)(c2ccc([N+](=O)[O-])cc2)[C@@H](c2ccc(CO)cc2)N1C1CCCCC1 | 1.45 | -1.67 | 0.245 | 1.2 | 0.161 | 0.0037 | 0.116 | -0.485 | 0.493 | 1.07 | 0.88 | 0.628 (inactive) | 0.204 | -0.0029 | 0.508 | 2.02 | 0.281 | 1.34 | 0.0583 | 1.05
O=C1NC(=O)C2C1C=CC(C(O)c1ccc([N+](=O)[O-])cc1)N2Nc1ccccn1 (stereo not given) | -0.382 | 0.403 | 0.33 | 0.259 | -0.746 | -0.102 | -0.138 | 0.0193 | 0.45 | -0.011 | -0.494 | -0.267 (inactive) | -0.173 | -0.0843 | 0.265 | 0.555 | 0.0223 | -0.413 | 0.472 | -0.257
CC(C)C[C@@H]1NC(=O)[C@@]23C(=O)N[C@@H](Cc4ccccc4)C2[C@H](C)[C@@]2(C)O[C@H]2C3/C=C/C/C=C\CNC(=O)CNC1=O (stereo not given in full) | 0.346 | 0.349 | 0.259 | -0.535 | -0.963 | -0.0478 | -0.138 | -0.125 | 0.189 | 0.49 | 0.0829 | -0.568 (inactive) | -0.0869 | -0.14 | 0.719 | 0.283 | 0.0471 | 0.613 | 0.322 | 0.423
